# Test results: PubChem BioAssay (NCATS)
# Values without a mark were called inactive. Unless noted, the call rests on the fitted dose curve; in most records, active means well fitted curve in either direction with a large enough effect (not every such curve was filed as active); inconclusive means small, poorly fitted or top-dose-only effect, or another doubt; inactive means flat fitted curve, though single readings scatter. Records with an inconclusive call do not appear.
# Target: Mitogen-activated protein kinase 10 (Mus musculus) (UniProt Q61831)
# Experiment: JNK3 AlphaScreen Assay (AID 530);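 further: kinase came from lysate of stimulated human HepG2 cells; signal reports phosphorylation of biotinylated GST-cJun 1-79 at Ser73 with 10 µM ATP; on the % scale 0 is the no-effect control and ±100 the full control effect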
# Settings: JNK3 lysate, c-Jun phosphorylation; series mostly up to 57.1 µM; activity change, negative = inhibition: at the top concentration
# Procedure, shortened: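 Phosphorylation of biotinylated GST-cJun(1-79) at Ser73 is measured by AlphaScreen proximity luminescence. Enzyme is JNK3 in HepG2 lysates activated with interleukin-1beta and tumor necrosis factor alpha; ATP is 10 uM final.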
row,Structure (SMILES),"activity change, negative = inhibition"
1,NC(=S)c1ccc[n+]([C@@H]2O[C@@H](COP(=O)([O-])OP(=O)(O)OC[C@@H]3O[C@@H](n4cnc5c(N)ncnc54)[C@@H](OP(=O)(O)O)[C@H]3O)[C@@H](O)[C@H]2O)c1,10.7%
2,CCOC(=O)C1=C(C)NC(C)=C(C(=O)OC)[C@H]1c1cccc(Cl)c1Cl,10.3%
3,CCCCCCCCN[C@@H](C)[C@H](O)c1ccc(SC(C)C)cc1,0.125% [at 25.6 µM]
4,NC(=O)/C(=C\c1ccncc1)c1cccc2ccccc12,1.18% [at 11.4 µM]
5,C[C@H](CCC(=O)O)[C@H]1CC[C@@H]2[C@H]3CC[C@H]4C[C@@H](O)CC[C@@]4(C)[C@H]3CC[C@]21C,-5.14% [at 25.6 µM]
6,Cc1cc(C(C)(C)CC(C)(C)C)ccc1OCCOCC[N+](C)(C)Cc1ccccc1,-4.64% [at 25.6 µM]

# Target: 3',5'-cyclic-AMP phosphodiesterase 4B (Homo sapiens) (UniProt Q07343)
# Experiment: qHTS Assay for Inhibitors of PDE-IV (AID 607; active means well fitted activation curve with a large enough effect in the main read-out, with a control signal flat, not every such curve was filed as active; further: % of control where 0% means no effect)
# Settings: HEK293 ACTOne CNG channel cells, membrane potential fluorescence; series mostly up to 22.9 µM; activation (PDE inhibition): at the top concentration
# Procedure, shortened: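 Live HEK293 cells with a modified cyclic nucleotide-gated (CNG) channel report intracellular cAMP via membrane-potential dye fluorescence (ex 535/em 590 nm). Endogenous PDE-IV was targeted. Compounds were tested at up to 22.9 uM final; RO 20-1724 100 uM served as control.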
# Sequence of 3',5'-cyclic-AMP phosphodiesterase 4B (Homo sapiens) (Q07343 whole entry, looked up): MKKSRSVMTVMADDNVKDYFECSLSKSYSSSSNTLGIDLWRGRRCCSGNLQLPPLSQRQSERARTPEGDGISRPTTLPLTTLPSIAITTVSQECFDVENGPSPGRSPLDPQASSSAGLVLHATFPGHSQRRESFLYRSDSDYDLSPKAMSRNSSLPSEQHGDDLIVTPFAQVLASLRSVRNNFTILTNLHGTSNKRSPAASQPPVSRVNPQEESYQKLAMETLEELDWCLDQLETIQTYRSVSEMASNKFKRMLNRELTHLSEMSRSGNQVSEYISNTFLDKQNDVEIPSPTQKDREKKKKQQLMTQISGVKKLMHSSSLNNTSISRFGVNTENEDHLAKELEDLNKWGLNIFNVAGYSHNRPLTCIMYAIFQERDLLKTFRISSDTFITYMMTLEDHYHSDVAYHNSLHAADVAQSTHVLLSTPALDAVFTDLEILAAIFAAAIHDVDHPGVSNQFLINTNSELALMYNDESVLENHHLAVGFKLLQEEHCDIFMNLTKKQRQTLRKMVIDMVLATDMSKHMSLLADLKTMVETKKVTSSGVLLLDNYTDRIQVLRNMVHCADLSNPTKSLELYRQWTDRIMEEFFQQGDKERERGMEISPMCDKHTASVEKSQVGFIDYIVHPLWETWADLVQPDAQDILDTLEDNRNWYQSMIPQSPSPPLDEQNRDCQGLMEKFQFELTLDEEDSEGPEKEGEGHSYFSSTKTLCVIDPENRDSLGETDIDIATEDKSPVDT
row,Structure (SMILES),activation (PDE inhibition) [%]
1,NC(=S)c1ccc[n+]([C@@H]2O[C@@H](COP(=O)([O-])OP(=O)(O)OC[C@@H]3O[C@@H](n4cnc5c(N)ncnc54)[C@@H](OP(=O)(O)O)[C@H]3O)[C@@H](O)[C@H]2O)c1,-9.84
2,CCOC(=O)C1=C(C)NC(C)=C(C(=O)OC)[C@H]1c1cccc(Cl)c1Cl,19.9
3,NC(=O)/C(=C\c1ccncc1)c1cccc2ccccc12,-5.43
4,C[C@H](CCC(=O)O)[C@H]1CC[C@@H]2[C@H]3CC[C@H]4C[C@@H](O)CC[C@@]4(C)[C@H]3CC[C@]21C,-2.83
5,Cc1cc(C(C)(C)CC(C)(C)C)ccc1OCCOCC[N+](C)(C)Cc1ccccc1,25.3

# Target: Cytochrome P450 3A4 (Homo sapiens) (UniProt P08684)
# Experiment: qHTS Assay for Activators of Cytochrome P450 3A4 (AID 885; active means well fitted activation curve with a large enough effect; further: nearly all actives have a fitted effect of over 65% in size)
# Settings: recombinant CYP3A4, Luciferin-PPXE luminescence, 60 min; series mostly up to 57.1 µM; activity change, positive = activation: at the top concentration
# Procedure, shortened: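 Using 20nM recombinant human CYP3A4 in potassium phosphate (200mM), substrate Luciferin-PPXE at 25uM, luminescent luciferin detection followed a 60-min RT NADPH reaction; data scaled to 57 uM ketoconazole.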
# Sequence of Cytochrome P450 3A4 (Homo sapiens) (P08684 whole entry, looked up): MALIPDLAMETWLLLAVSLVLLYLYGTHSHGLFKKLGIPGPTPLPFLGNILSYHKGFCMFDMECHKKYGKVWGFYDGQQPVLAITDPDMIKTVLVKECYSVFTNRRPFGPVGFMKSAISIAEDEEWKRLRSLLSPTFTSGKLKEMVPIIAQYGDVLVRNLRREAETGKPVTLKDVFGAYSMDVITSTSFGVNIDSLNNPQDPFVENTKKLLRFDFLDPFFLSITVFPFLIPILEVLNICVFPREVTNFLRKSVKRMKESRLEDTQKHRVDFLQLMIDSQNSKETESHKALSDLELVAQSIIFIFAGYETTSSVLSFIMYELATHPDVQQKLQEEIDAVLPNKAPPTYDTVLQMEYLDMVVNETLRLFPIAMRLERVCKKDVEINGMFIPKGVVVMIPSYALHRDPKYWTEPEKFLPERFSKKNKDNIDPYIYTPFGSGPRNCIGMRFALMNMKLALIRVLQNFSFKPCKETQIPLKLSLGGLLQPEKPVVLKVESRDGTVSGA
row,Structure (SMILES),"activity change, positive = activation"
1,NC(=S)c1ccc[n+]([C@@H]2O[C@@H](COP(=O)([O-])OP(=O)(O)OC[C@@H]3O[C@@H](n4cnc5c(N)ncnc54)[C@@H](OP(=O)(O)O)[C@H]3O)[C@@H](O)[C@H]2O)c1,-70.3%
2,CCCCCCCCN[C@@H](C)[C@H](O)c1ccc(SC(C)C)cc1,-38.7% [at 25.6 µM]
3,NC(=O)/C(=C\c1ccncc1)c1cccc2ccccc12,-72.7% [at 11.4 µM]
